Screening results as filed in PubChem.
Only some compounds are listed: those with a hit (about 3.3% of all), similar ones and a draw of the others.
Autofluor counter = flagged as autofluorescent in microsphere protease counterscreen; compound autofluorescence counterscreen, microsphere flow cytometry; stronger effect = higher value; fluorescence intensity (no concentration beside the values); hit rate 3.1% among 360,000; AID 624483; in the data active means fluorescence intensity above about 16000; inconclusive means no clear call, values can overlap the other calls
MazF activator = activators of E. coli MazEF toxin-antitoxin RNase, primary screen, biochemical, fluorescence, uHTS; FAM/BHQ RNA-DNA oligo cleavage fluorescence, 5 h; Endoribonuclease toxin MazF (Escherichia coli (strain K12)), P0AE70; activation, % at 20 µM; hit rate 0.32% among 350,000; AID 504720, 2011; in the data active means activation above about 50%
Anthrax LF inh2 = Bacillus anthracis LF protease inhibitors, primary screen, biochemical, multiplex microsphere, MLPCN library; Lethal factor (Bacillus anthracis), P15917; multiplex microsphere protease cleavage assay; inhibition, % at 10 µM; hit rate 0.12% among 360,000; AID 588501, 2011
Target sequence (P15917 whole entry, looked up): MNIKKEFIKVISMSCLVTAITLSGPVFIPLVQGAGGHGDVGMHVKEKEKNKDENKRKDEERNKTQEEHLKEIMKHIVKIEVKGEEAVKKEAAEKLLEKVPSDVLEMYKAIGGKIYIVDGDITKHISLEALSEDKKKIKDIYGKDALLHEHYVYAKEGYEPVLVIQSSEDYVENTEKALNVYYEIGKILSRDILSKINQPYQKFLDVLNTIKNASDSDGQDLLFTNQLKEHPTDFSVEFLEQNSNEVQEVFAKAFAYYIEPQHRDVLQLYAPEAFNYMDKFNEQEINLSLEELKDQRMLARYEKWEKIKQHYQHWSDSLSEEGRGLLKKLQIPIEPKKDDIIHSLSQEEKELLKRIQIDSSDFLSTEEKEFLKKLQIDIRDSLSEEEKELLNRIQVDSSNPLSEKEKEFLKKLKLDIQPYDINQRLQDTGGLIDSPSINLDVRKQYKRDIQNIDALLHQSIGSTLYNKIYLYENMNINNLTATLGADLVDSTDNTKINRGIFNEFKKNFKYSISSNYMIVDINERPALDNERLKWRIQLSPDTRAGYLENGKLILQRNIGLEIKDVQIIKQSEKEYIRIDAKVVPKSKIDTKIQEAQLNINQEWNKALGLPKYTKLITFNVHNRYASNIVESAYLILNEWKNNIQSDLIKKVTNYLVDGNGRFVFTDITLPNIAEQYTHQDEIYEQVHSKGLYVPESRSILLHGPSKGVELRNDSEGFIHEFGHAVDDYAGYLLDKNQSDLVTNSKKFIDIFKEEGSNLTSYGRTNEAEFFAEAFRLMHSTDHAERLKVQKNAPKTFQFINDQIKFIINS
PriA SSB inh = inhibitors of Klebsiella pneumoniae PriA binding to SSB C-terminal tail, primary screen, biochemical, AlphaScreen | AID 1272365, 2023 | hit rate 0.6% among 430,000 | inhibition, % at 33 µM | PriA–SSB C-terminal tail interaction (Klebsiella pneumoniae) | AlphaScreen SSBct-PriA binding, biotinylated peptide; in the data active means inhibition mostly above about 37%, no sharp cut-off; inactive means mostly below about 20%
BoNT-F LC inh = BoNT/F light chain protease inhibitors, primary screen, biochemical, flow cytometry, MLPCN library; Botulinum neurotoxin type F light chain protease (Clostridium botulinum); Multiplex microsphere protease cleavage assay; inhibition, % at 10 µM; hit rate 0.22% among 360,000; in the data active means inhibition above about 35%, passing the limit was not always enough; inconclusive means no clear call, values can overlap the other calls
BoNT A protease = BoNT/A light chain protease inhibitors, primary screen, biochemical, flow cytometry, MLPCN library. Botulinum neurotoxin type A light chain protease (Clostridium botulinum A str. ATCC 3502). multiplex microsphere protease substrate cleavage. inhibition, % at 10 µM. hit rate 0.17% among 360,000
BoNTA LC inh 1 = BoNT/A light chain protease inhibitors, confirmation, biochemical, flow cytometry, cherry pick 1; shares compounds with BoNT-F LC inh; multiplex microsphere protease assay; inhibition, % at 10 µM; hit rate 3% among 720; in the data active means inhibition above about 32%
BoNTF LC inh 1 = BoNT/F light chain protease inhibitors, confirmation, biochemical, flow cytometry, cherry pick 1 | shares compounds with BoNT-F LC inh | 720 tested, under 10 active | inhibition, % at 10 µM | multiplex microsphere protease cleavage assay; call rule not given here
Anthrax LF CP1 = Bacillus anthracis LF protease inhibitors, confirmation, biochemical, multiplex microsphere, cherry pick 1. shares compounds with BoNT-F LC inh. multiplex microsphere protease cleavage assay. inhibition, % at 10 µM. 720 tested, under 10 active. AID 602142, 2011; call rule not given here
Numbers stand for hits; – = inactive; ? = inconclusive; · = not tested or not shown. Unless noted, no stated cut-off is given here; in the data, active means inhibition above about 30%; inconclusive means no clear call, values can overlap the other calls; inactive means below that.

SMILES	Autofluor counter	MazF activator	Anthrax LF inh2	PriA SSB inh	BoNT-F LC inh	BoNT A protease	BoNTA LC inh 1	BoNTF LC inh 1	Anthrax LF CP1
O=C(NCc1nc2ccccc2[nH]1)C1CN(C(=O)c2cnccn2)C1	·	·	·	–	·	·	·	·	·
Clc1ccccc1-c1ncc2ccccn12	–	–	–	–	–	–	–	–	–
CCN(CC)c1ccc(/C=N\NC(=O)Cn2ccnc2C)cc1	·	·	·	–	·	·	·	·	·
CCOC(=O)N1CCN(C(=O)c2ccc(C)c(S(=O)(=O)Nc3ccccc3)c2)CC1	–	–	–	–	34.5	–	–	–	–
CCOC(=O)Nc1ccc2c(c1)CCCN2C(C)=O	·	·	·	–	·	·	·	·	·
Cc1cc(NC(=O)CSc2nnc(-c3ccncc3)n2C)n(-c2ccccc2)n1	–	–	69.9	–	?	–	–	–	–
O=C(C1CC(=O)N(C2CCOCC2)C1)N1CCCC(Oc2cnccn2)C1 (centres undefined)	·	·	·	–	·	·	·	·	·
CC(=O)c1sc2nc(-c3cccs3)ccc2c1N	–	–	–	–	–	33.7	–	–	–
Cc1ccc(-c2nc3ccccc3nc2NNC(=O)CCCC(=O)O)cc1	·	·	·	–	·	·	·	·	·
CC(=O)N1N=C(c2ccccc2)CC1c1cccc([N+](=O)[O-])c1 (centres undefined)	–	–	–	–	41.9	–	–	–	–
Cc1cc(-c2cccs2)c2c(N)c(C(=O)c3ccc4c(c3)OCO4)sc2n1	–	–	–	–	–	55.5	–	–	–
CC(C)=CC1C(C(=O)NCCOc2ccccc2)C1(C)C (centres undefined)	–	–	–	–	35.4	–	–	–	–
NC(=NN=Cc1ccc2c(c1)OCO2)SC1CC(=O)N(c2ccc(C(=O)O)cc2)C1=O (centres undefined)	·	·	·	–	·	·	·	·	·
CCOC(=O)C1CCN(C(=O)Nc2ccc(OCc3ccccc3)cc2)CC1	–	–	30.8	–	?	–	–	–	–
Brc1ccc(-c2cn3nc4c(nc3n2)CCCC4)cc1	–	–	–	–	–	–	·	·	·
COCCN(C(=O)c1ccccc1)c1nnc(-c2cccnc2)s1	–	–	–	–	35.5	–	–	–	–
O=c1c2oc3ccccc3c2ncn1Cc1ccccc1Cl	–	–	–	–	–	–	·	·	·
O=C(O)CCC(=O)Nc1ccccc1F	·	·	·	–	·	·	·	·	·
Cc1cccc(C)c1NC(=O)C1CC(=O)N(C(C)C)C1 (centres undefined)	–	–	–	–	35.0	–	–	–	–
CC(=O)c1ccc(NS(=O)(=O)c2cccc(C(=O)Nc3ccccc3C(=O)O)c2)cc1	–	–	–	–	–	–	–	–	–
O=C(CCn1cnc2c(cnn2-c2ccc(F)cc2)c1=O)NCc1c(F)cccc1F	·	·	·	–	·	·	·	·	·
COc1cc(C(=O)OCC(C)=O)cc(NC(=O)c2ccco2)c1OC	–	–	–	–	–	–	·	·	·
Cc1cc([N+](=O)[O-])nn1CCCC(=O)NCc1ccc(F)cc1	–	–	–	–	–	–	·	·	·
COc1ccccc1Oc1ccc2c(c1)C(=O)N(CC(=O)O)C2=O	–	–	–	–	37.5	–	–	–	–
Clc1cccc(Cl)c1-c1noc(CN2CCOCC2)n1	–	–	36.1	–	?	?	–	–	–
SMILES	Autofluor counter	MazF activator	Anthrax LF inh2	PriA SSB inh	BoNT-F LC inh	BoNT A protease	BoNTA LC inh 1	BoNTF LC inh 1	Anthrax LF CP1
Cc1ccc(-n2ncc3c(=O)[nH]c(SCC(=O)N4CCCC4)nc32)cc1C	–	–	–	–	–	–	·	·	·
Cc1ccc(S(=O)(=O)Nc2cc(C(=O)N3CCOCC3)ccc2N2CCCCC2)cc1	–	–	–	–	–	–	·	·	·
COc1cccc(Nc2nnc(SCc3cc([N+](=O)[O-])cc4c3OCOC4)s2)c1	–	–	–	–	–	–	·	·	·
O=S(=O)(NCc1cccnc1)c1cc(Cl)ccc1Cl	–	–	–	–	37.1	34.2	–	–	–
CC(=O)c1ccc(OCC(O)CN2CCCC(C)C2)cc1 (centres undefined)	–	–	–	–	–	–	·	·	·
Cc1ccccc1NC(=O)c1cccc(S(=O)(=O)Nc2cccc(C(=O)O)c2)c1	–	–	–	–	?	–	–	–	–
O=S(=O)(NCC1CCN(c2ccccn2)CC1)c1ccccc1F	·	·	·	–	·	·	·	·	·
CCc1ccc(OCc2nnc(SCC(=O)Nc3cccc(C(=O)N4CCOCC4)c3)o2)cc1	–	–	–	–	46.0	–	–	–	–
COc1ccc(Cl)cc1CN1CCN(c2ncnc3c2cnn3Cc2ccc(Cl)cc2)CC1	·	·	·	–	·	·	·	·	·
CCCc1oc(C(=O)O)cc1CN1CCOCC1	–	–	–	–	42.3	–	–	–	–
COc1ccc(-c2oc(=O)n(C)c2-c2ccc(OC)cc2)cc1	–	–	–	–	90.4	–	–	–	–
Cc1ccc(C)c(S(=O)(=O)Nc2ccc(C(=O)NCc3ccco3)cc2)c1	·	·	·	–	·	·	·	·	·
Cc1cc2cc(CNC(=O)CCC(=O)O)ccc2[nH]1	–	–	–	–	–	–	–	–	–
COc1cccc(C(=O)NCCn2ccc3ccccc32)c1	–	–	–	–	–	–	–	–	–
CC1=NN(c2ccccc2)C(=O)C1N=Nc1ccccc1 (centres undefined)	–	–	–	–	–	–	·	·	·
COc1ccccc1-c1ccc(SCc2ccccc2)nn1	–	–	–	–	–	32.5	–	–	–
Clc1ccc(Cc2ccc(SCc3ccccc3)nn2)c(Cl)c1	?	–	–	–	43.4	–	–	–	–
O=C(Nc1ccc2c(c1)nc1n2CCOC1)C1CCCCC1	–	–	–	–	–	–	·	·	·
COc1ccc(-n2nc(C(=O)NCC(=O)NCc3cccc(F)c3)c3ccccc3c2=O)cc1Cl	–	–	–	–	36.3	–	–	–	–
COc1ccc(-n2c(SCC(=O)Nc3ccc(C(=O)O)cc3)nnc2-c2cccs2)cc1	–	–	–	–	–	–	·	·	·
CCCS(=O)(=O)N1CCCc2cc(NC(=O)c3cc4ccc(OC)cc4[nH]3)ccc21	·	·	·	–	·	·	·	·	·
COc1cccc(NC(=O)c2oc3ccccc3c2NC(=O)C(C)(C)C)c1	–	–	–	–	52.9	44.2	–	–	–
